Measured values: PubChem BioAssay AID778 (Sanford-Burnham Center for Chemical Genomics, 2007)
The campaign covered roughly 96,000 compounds. About 20,000 (21%) were called active. Only a sample is shown. A number with no mark means an inactive call.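 Rule for the calls: active = CYP2C19 inhibition above a set limit at 5 µM in the primary screen (cut at about 50% in these data); inactive = the rest.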

molecular target: Cytochrome P450 2C19 (Homo sapiens) (UniProt P33261); assay: blockers of cytochrome P450 2C19 activity – biochemical, luminescence, ADME assay, primary screen (AID 778); details: CYP2C19 Supersomes, luciferin-H EGE luminescence, 30 min; at 5 µM; stronger effect = higher value;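 note: plate controls were negative control wells for no effect and 2.5 mM tranylcypromine positive control for full effect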
Sequence (P33261 whole entry, looked up): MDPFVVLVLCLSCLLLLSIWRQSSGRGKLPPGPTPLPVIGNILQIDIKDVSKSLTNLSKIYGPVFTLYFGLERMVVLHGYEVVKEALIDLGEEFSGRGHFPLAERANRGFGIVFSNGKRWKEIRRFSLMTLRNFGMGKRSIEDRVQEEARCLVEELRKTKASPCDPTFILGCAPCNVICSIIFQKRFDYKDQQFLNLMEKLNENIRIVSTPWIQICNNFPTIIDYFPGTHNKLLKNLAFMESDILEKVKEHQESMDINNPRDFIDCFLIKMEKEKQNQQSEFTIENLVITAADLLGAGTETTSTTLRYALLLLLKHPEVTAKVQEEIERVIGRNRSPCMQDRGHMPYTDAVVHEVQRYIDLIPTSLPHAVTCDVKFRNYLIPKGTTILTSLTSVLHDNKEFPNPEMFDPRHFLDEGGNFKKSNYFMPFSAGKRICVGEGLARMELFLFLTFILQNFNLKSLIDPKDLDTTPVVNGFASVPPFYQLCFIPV

Structure (SMILES) | inhibition
Cc1nc(Cl)c2oc3ccccc3c2n1 | 49.8%
Cc1ccc(CNC(=O)c2ccccc2CCc2ccccc2)cc1 | 13.9%
COCCCNC(=O)CN1CCN(Cc2ccccc2Cl)C1=O | -10.8%
Cc1cc(N2CCN(S(=O)(=O)c3ccc(C)c(C)c3)CC2)c2ccccc2n1 | 95.8% (active)
O=C(Nc1nnc(SCc2ccccc2)s1)c1ccco1 | 2.5%
Cc1nc(SCC(=O)Nc2cc(C)on2)c2c3c(sc2n1)CCCC3 | 7%
CS(=O)(=O)N(C(=O)NC(=O)NC1CCS(=O)(=O)C1)C1CCCCC1 (configuration not stated) | -6.1%
Cc1ccc(N2C(=O)C(Cc3ccccc3)NC2=S)cc1 (configuration not stated) | 39.4%
C=C(Br)CN1CCN(CC(=C)Br)CC1 | 9.1%
COC(=O)C(C(=O)Nc1cccc(C)n1)C1CCCCCC1 (configuration not stated) | 80.7% (active)
Cc1ccc(-c2nnc(-c3ccc(NC(=O)c4cccs4)cc3)o2)cc1 | 22.1%
CC1CCc2c(c3ccccc3[nH]c2=O)O1 (configuration not stated) | 25.5%
Cc1cccc(C)c1NC(=O)CCS(=O)(=O)c1cccc2nsnc12 | 10.7%
Cc1ccc(-c2csc(NC(=O)c3cccs3)n2)cc1 | -2.3%
CC(=O)N1CCN(CCN=CC2=C(O)CC(C)(C)CC2=O)CC1 | -18.4%
O=C(CNC(=O)c1ccco1)OCC(=O)c1ccccc1 | 17.9%
O=C(CC1Oc2ccccc2NC1=O)NCCCN1CCN(Cc2ccccc2)CC1 (configuration not stated) | -1.2%
O=c1[nH]c2c(c(=O)n1Cc1ccccc1)CCC2 | -3.7%
CC1(C)Cc2nc3sc4c(SCC(=O)NC(c5ccccc5)c5ccccc5)ncnc4c3cc2CO1 | 15.3%
O=C(Nc1ccc2nc3n(c(=O)c2c1)CCCCC3)c1ccccc1Cl | 13.1%
c1ccc(-c2nnc(SCc3nc4ccccc4[nH]3)o2)cc1 | 95.2% (active)
O=C(CN1C(=O)NC(Cc2ccccc2)(Cc2ccccc2)C1=O)NCC1CCCCC1 | 41.6%
O=C1OC(c2ccc(Cl)cc2)=N/C1=C\c1cccnc1 | 33.1%
COCCNC(=O)c1onc(CSc2cccc(C)c2)c1C(=O)O | 39.1%
CCOc1cc(NC(=O)c2ccco2)c(OCC)cc1NC(=O)COc1ccccc1 | 24.6%

Structure (SMILES) | inhibition
CCCc1nc(SCC(=O)Nc2ccccc2OC)c2c(=O)n(C)c(=O)n(C)c2n1 | 41%
CCC1(C)Cc2c(sc3nnn(CC(=O)Nc4ccc(Cl)cc4)c(=O)c23)CO1 (configuration not stated) | 22.1%
Cc1cccc(NC(=O)CSc2nnc(-c3ccco3)o2)c1 | -7.9%
Fc1ccc2nc(Nc3nc4c(s3)CCCC4)sc2c1 | -8.1%
CC(=O)Nc1ccc(NS(=O)(=O)c2cc(C)sc2C)cc1 | 93.5% (active)
COc1ccc(Cn2c(C)c(C)c(C#N)c2NC(=O)Nc2ccc(F)cc2)cc1 | 4.4%
CCOC(=O)c1ccc(N2C(=O)CC(N3CC(C)OC(C)C3)C2=O)cc1 (configuration not stated) | 6.8%
COc1ccc(NC(=O)CSc2nnc(-c3cccs3)n2Cc2ccco2)cc1OC | 35.6%
Cc1ccc(S(=O)(=O)N2CCC(C(=O)N[C@@H](C)C(=O)NCc3ccccc3)CC2)cc1 | 6%
Nc1ccc(Nc2ccccc2)cc1 | 36.6%
COC(=O)CNC(=O)c1ccccc1F | -5.1%
O=C(Nc1ccncc1)c1c(F)cccc1F | 52.4% (active)
O=C(Nc1nnc(CCOCCOCCc2nnc(NC(=O)c3ccco3)s2)s1)c1ccco1 | 0.8%
CC(C)c1nc(-c2ccccn2)no1 | -3.1%
Cc1ccc(C)c(S(=O)(=O)n2cnc3ccccc32)c1 | -11.2%
CCOn1c(SC(C)C)nc2ccccc2c1=O | -0.2%
COC(=O)C1C(=O)NCC1c1ccc(C)cc1 (configuration not stated) | 10.9%
Cc1cccc(OCCCC(=O)Nc2ccc(S(=O)(=O)N3CCCC3)cc2)c1 | 50.1% (active)
Cc1cc(C)c(C)c(S(=O)(=O)Nc2ccc(O)cc2)c1C | 50.9% (active)
CCOC(=O)N1CCN(C(=O)c2ccc3c(c2)N(Cc2ccc(C)cc2)CCS3)CC1 | 30%
Cc1ccc(C(=O)N(CN2CCCC2=O)c2ccc(F)cc2)cc1 | -14.3%
CCOC(=O)N1CCN(C(=O)CSc2nnc(-c3c[nH]c4ccccc34)n2CCOC)CC1 | 4.5%
CCCCC(=O)Nc1ccc2c(c1)OCCO2 | 50.3% (active)
O=C(CC1(O)C(=O)N(CN2CCOCC2)c2ccccc21)c1ccccc1 (configuration not stated) | 12.7%
O=S1(=O)CC(NCc2ccccc2)C(Nc2ccc(Cl)cc2)C1 (configuration not stated) | 46.7%

Structure (SMILES) | inhibition
Cc1ccc(-n2ncc3c(=O)n(-c4ccc(C)c(C)c4)c(-c4ccco4)nc32)cc1 | 30.9%
COc1ccc(-c2[nH]nc(-c3ccccc3)c2-c2nc3ccccc3[nH]2)cc1 | 11.3%
O=C1Nc2ccccc2C12Nc1ccccc1S2 (configuration not stated) | 80.5% (active)
CCNC(=S)N1CCN(C(=O)c2ccco2)CC1 | 5.5%
O=C(O)CSCNC(=O)CC12CC3CC(CC(C3)C1)C2 | 11.3%
O=C(CCCCn1c(=O)[nH]c2ccccc2c1=O)NCc1ccc2c(c1)OCO2 | 28%
COc1ccc(-c2noc(CSc3ccc(C)cc3)n2)cc1 | 78.6% (active)
CCc1cc2c(N3CCN(c4nnc(CC)s4)CC3)ncnc2s1 | 52.3% (active)
Cc1nc2ccc(C(=O)N3CCSCC3)cc2s1 | -5.2%
CCOC(=O)C1=C(c2ccccc2)N=C2SCC(=O)N2C1c1ccc(O)c(OC)c1 (configuration not stated) | 79.4% (active)
CCOC(=O)c1sc2nc(SC)nc(-c3ccccc3)c2c1N | 6.9%
Cc1cccc(CCNS(=O)(=O)c2ccc(S(=O)(=O)NC3CCCC3)cc2)c1 | 67.1% (active)
COc1ccc(Nc2nc(-c3ccccc3)cs2)cc1 | 35.2%
O=C(Nc1cc(C(F)(F)F)ccc1Cl)c1cc2nc3c(c(C(F)(F)F)n2n1)CCCC3 | 7.6%
Cc1ccnc(N2C(=O)c3ccccc3C2Nc2ccc3c(c2)OCCO3)c1 (configuration not stated) | 93.2% (active)
CCCn1c(SCC(=O)Nc2cccc(C(=O)OCC)c2)nnc1-c1ccoc1C | 32.5%
COCCN1C(=O)c2oc3c(C)cc(C)cc3c(=O)c2C1c1cccc(O)c1 (configuration not stated) | 70.6% (active)
O=C(CCc1ccc(S(=O)(=O)NC2CCCCC2)cc1)NCc1ccccc1 | 63.1% (active)
Cc1cc(C)cc(OCc2nnc(SCC(=O)OC3CCCCC3)o2)c1 | 4.2%
CC(=O)N(CC1CCCO1)C1(C(=O)NC2CCCC2)CCCCC1 (configuration not stated) | 3.8%
CCCn1c(SCC(=O)Nc2c(C)cccc2C)nnc1C(C)C | 24.4%
O=C(O)CCCCc1nc2ccccc2s1 | -6.9%
CCOC(=O)c1c(NC(=O)CSc2nnc(CN3CCOCC3)n2C)sc2c1CCCC2 | 48.7%
Cc1cc(Cl)c(S(=O)(=O)NCc2cccnc2)cc1OCC(N)=O | -7.3%
COCc1cc(C)nc2sc(C(=O)NC3CCCCC3)c(N)c12 | -2.5%

Structure (SMILES) | inhibition
O=C(CS(=O)(=O)Cc1ccccc1)Nc1cccnc1 | 6.9%
Cc1ccc(-c2csc(NC(=O)Cc3cccs3)n2)cc1C | 10%
COc1ccc(CCNC(=O)COC(=O)c2ccc[nH]c2=O)cc1 | -10.2%
Cc1ccc(S(=O)(=O)NC(C)C(=O)Nc2ccccc2C(=O)N2CCCC2)cc1 (configuration not stated) | 21.6%
CCOc1ccc(C(=O)N(Cc2ccc(N(C)C)cc2)C2CCS(=O)(=O)C2)cc1 (configuration not stated) | 58.6% (active)
CCc1ccc(C(=O)CSc2nnc(C)c(=O)[nH]2)cc1 | 19.3%
CCOc1ccccc1C1CC(c2ccccc2)Nc2nc(N)nn21 (configuration not stated) | 44.9%
CCN(CC)CCn1c2ccc(Cl)cc2c2nc(C)sc21 | 49.4%
CCCCCCn1c(CN2CCCC(C)C2)nc2c1c(=O)n(C)c(=O)n2C (configuration not stated) | 2.2%
COC(=O)c1cc(OC)c(OC)cc1NC(=O)C1CCCO1 (configuration not stated) | 23.5%
O=C(CSc1nnc(-c2cccnc2)n1Cc1ccco1)c1ccc(Cl)c(Cl)c1 | 79.7% (active)
O=C(NCc1ccccc1)[C@@H]1CSC2c3ccccc3C(=O)N21 (some centres not stated) | 81.2% (active)
CN(Cc1ccccc1)Cc1ccccc1F | 44.7%
Cc1nnc(NC(=O)Nc2ccc(Cl)c(Cl)c2)s1 | -9.1%
Nc1nnc(C2CCCC2)s1 | 8.1%
Cc1cccn2c(=O)c3cc(C#N)c(=O)n(CCCN4CCOCC4)c3nc12 | 61.4% (active)
Cc1cc(C)cc(OCc2nnc(SCC(=O)Nc3ccccc3)o2)c1 | 2.4%
COc1ccc(-c2nnc(SCC(=O)c3ccco3)n2-c2ccccc2)cc1 | -13.8%
Nc1nc2n(n1)C(c1ccco1)CC(c1ccc(Cl)c(Cl)c1)N2 (configuration not stated) | 31%
Cc1nc(NC(=O)CN(C)S(=O)(=O)c2ccc(Cl)cc2)sc1C | 62.6% (active)
O=c1cccc(-c2ccc(Br)cc2)o1 | -9.6%
OC(COCCC12CC3CC(CC(C3)C1)C2)CN1CCCCC1 (configuration not stated) | 35.1%
